Reference: the supplement of paper PMC3545927
The other results are listed elsewhere or left out. The true hit rate is not given.

Biological target: furin, P09958
Experiment: furin cleavage Z-score vs untreated control; higher = more cleavage, active = 3.5 or more, inactive = 1 or less, 8 variable residues between constant flanks
Procedure, shortened: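 To give the cleavage Z-score, log read counts were set against furin-free reactions, lowess-adjusted and scaled by median absolute deviation. These counts came from PCR adapter-tagged, sequenced DNA released when purified furin cut 8-mer peptides fused to a cDNA oligonucleotide and held on magnetic beads by their N-terminus. Digests were 0.01 ml, 1:10 enzyme:substrate, in 50 mM HEPES pH 7.5 with CaCl2 and NaCl, for 7.5, 15 or 30 min.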

Sequence of furin, P09958 (P09958 whole entry): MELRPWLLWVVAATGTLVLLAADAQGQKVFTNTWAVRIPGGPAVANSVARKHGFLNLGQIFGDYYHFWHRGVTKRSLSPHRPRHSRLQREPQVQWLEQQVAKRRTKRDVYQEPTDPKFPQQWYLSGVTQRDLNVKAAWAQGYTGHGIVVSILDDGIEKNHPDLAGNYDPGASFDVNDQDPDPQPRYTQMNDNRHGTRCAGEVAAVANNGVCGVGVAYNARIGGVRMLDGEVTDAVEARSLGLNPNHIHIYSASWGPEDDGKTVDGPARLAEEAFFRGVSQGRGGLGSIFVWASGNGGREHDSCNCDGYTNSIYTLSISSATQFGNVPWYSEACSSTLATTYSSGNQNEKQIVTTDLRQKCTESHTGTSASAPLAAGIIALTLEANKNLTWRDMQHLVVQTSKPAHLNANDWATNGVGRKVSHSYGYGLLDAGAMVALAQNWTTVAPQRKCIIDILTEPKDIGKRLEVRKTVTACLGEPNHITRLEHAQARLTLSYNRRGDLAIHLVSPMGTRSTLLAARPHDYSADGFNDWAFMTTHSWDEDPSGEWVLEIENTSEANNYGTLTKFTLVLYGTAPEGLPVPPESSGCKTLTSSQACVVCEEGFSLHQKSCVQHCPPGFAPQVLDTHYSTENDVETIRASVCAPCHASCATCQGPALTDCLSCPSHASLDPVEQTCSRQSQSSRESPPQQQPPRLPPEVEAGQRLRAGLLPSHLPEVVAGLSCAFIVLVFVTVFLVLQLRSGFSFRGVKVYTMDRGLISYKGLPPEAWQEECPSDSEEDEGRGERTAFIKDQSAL

| Sequence | furin cleavage Z-score (7.5 min) | furin cleavage Z-score (15 min) | furin cleavage Z-score (30 min) |
| --- | --- | --- | --- |
| CAEVPCHRPQAGNASASA [HC2422] | 1.53 | 0.977 (inactive) | -0.457 (inactive) |
| CAHVCCSMSYAGNASASA [HC1995] | -0.946 (inactive) | -0.551 (inactive) | -0.241 (inactive) |
| CASTPCSAHGAGNASASA [HC2576] | -0.871 (inactive) | 0.825 (inactive) | -0.885 (inactive) |
| CAIKLGALTGAGNASASA [HC630] | -0.745 (inactive) | -0.643 (inactive) | -1.94 (inactive) |
| CAGMMLAEQFAGNASASA [HC1021] | 0.171 (inactive) | 0.335 (inactive) | -0.461 (inactive) |
| CASCARHRRSAGNASASA [FS-90] | 4.64 (active) | 3.79 (active) | 4.71 (active) |
| CASKRDHRRSAGNASASA [FS-1411] | 1.79 | -0.35 (inactive) | 0.449 (inactive) |
| CARHRRQRRSAGNASASA [FS-707] | 10.1 (active) | 10.5 (active) | 8.1 (active) |
| CARHRRLRGPAGNASASA [FS-1825] | -1.67 (inactive) | -0.893 (inactive) | -1.28 (inactive) |
| CAMEECSQKLAGNASASA [HC1754] | 1.17 | 0.659 (inactive) | 1.26 |
| CARMRRPPGGAGNASASA [FS-2496] | -0.899 (inactive) | -0.697 (inactive) | -0.784 (inactive) |
| CATTMRSPVFAGNASASA [HC762] | -1.56 (inactive) | -0.725 (inactive) | -0.54 (inactive) |
| CARMRRRPGPAGNASASA [FS-2725] | 0.305 (inactive) | 1.58 | 1.1 |
| CARMRRALVFAGNASASA [FS-3001] | 4.84 (active) | 4.35 (active) | 6.45 (active) |
| CARDGRDGTPAGNASASA [FS-2000] | 0.0974 (inactive) | -0.249 (inactive) | 0.34 (inactive) |
| CARMRRDGWPAGNASASA [FS-2723] | 2.95 | 4.8 (active) | 5.65 (active) |
